Laboratory results reported in PubChem BioAssay AID588405 (Sanford-Burnham Center for Chemical Genomics, 2011).
The whole screen tested about 360,000 compounds, of which about 6,200 (1.7%) were called active. The sample holds actives, similar compounds and a random draw of the others, so the mix is not that of the screen. A number with no mark means an inactive call.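 How the source made its calls: active means inhibition of at least 50% at 20 µM; inactive means the rest.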

assay: inhibition of PEG-3 promoter activity – cell-based, HeLa, luciferase luminescence, primary screen (AID 588405); conditions: HeLa PEG-Prom luciferase reporter, overnight, at 20 µM, active compounds read high

**Q.** Which inhibition does the source give for CCOc1cc(N2CCOCC2)c(OCC)cc1NC(=O)c1ccc(C)s1 here?
**A.** -88.6%

**Q.** Which inhibition does the source give for CCCS(=O)(=O)NC(=O)C1(C)CCCN(C(=O)c2cccs2)C1 (stereo unspecified) here?
**A.** 12.1%

**Q.** For Cc1nc2ccccc2nc(C)c1=NOCc1ccc(Cl)cc1Cl, which inhibition is on record?
**A.** 29.6%

**Q.** Which inhibition does the source give for OC[C@@H]1CN(C2CCCC2)C[C@H](n2cnc3c(NC4CCC4)ncnc32)O1 here?
**A.** 4.02%

**Q.** For CCOc1ccc2nc(N(CCCN(C)C)C(=O)c3ccc(C(=O)c4ccccc4)cc3)sc2c1, which inhibition is on record?
**A.** 105% (active)

**Q.** Which inhibition does the source give for CN[C@H]1C[C@H]2c3cc(Oc4ccccc4C)ccc3CCN2C(=O)[C@H]1[C@H](C)O here?
**A.** -28.3%

**Q.** For CCc1nc2ccc(C(=O)Nc3cc(-c4ccccc4)ccc3OC)cn2c1N(CC)CC(=O)N(C)C, which inhibition is on record?
**A.** -22.1%

**Q.** Which inhibition does the source give for COc1ccc(C(=O)O/N=C(\N)Cc2ccc(Cl)cc2Cl)cc1OC here?
**A.** 110% (active)

**Q.** For COc1cc(SC)ccc1C(=O)Nc1nc(C)cs1, which inhibition is on record?
**A.** 99.9% (active)

**Q.** With O=C(C[C@H]1C/C=C\C[C@@H](NC(=O)OCC2c3ccccc3-c3ccccc32)C(=O)O[C@@H](c2ccccc2)CNC1=O)N[C@H](CO)Cc1ccccc1 as the compound, how does the inhibition read?
**A.** 67.1% (active)

**Q.** For COc1cc(OC)nc(N/N=C(\c2ccccc2)c2ccncc2)n1, which inhibition is on record?
**A.** -16.6%

**Q.** For CCOc1ncccc1C(=O)NNC(=O)c1cccc(S(=O)(=O)Nc2ccccc2OC)c1, which inhibition is on record?
**A.** 6.59%

**Q.** Which inhibition does the source give for Cc1ccc(S(=O)(=O)NCC(=O)NNC(=O)c2ccc(Br)cc2)cc1C here?
**A.** 4.68%

**Q.** For CCOC(=O)c1c(C)[nH]c2c1-c1ccccc1C(=O)C2=O, which inhibition is on record?
**A.** 108% (active)

**Q.** For NS(=O)(=O)c1ccc(CNC(=O)c2cccc(S(=O)(=O)N3CCc4ccccc43)c2)cc1, which inhibition is on record?
**A.** 23.1%

**Q.** For Cc1cc(C)cc(NS(=O)(=O)Cc2ccccc2)c1, which inhibition is on record?
**A.** -13.5%

**Q.** For CCc1nc2ccc(C(=O)NCCNC(C)=O)cn2c1N(CC)Cc1cccc(Br)c1, which inhibition is on record?
**A.** 5.16%

**Q.** For O=c1c2ccccc2ncn1/N=C/c1ccccc1, which inhibition is on record?
**A.** -247%

**Q.** Which inhibition does the source give for CCCOc1ccc(F)cc1-c1cc(C(=O)Nc2ccc(F)c(Cl)c2)[nH]n1 here?
**A.** 25.8%

**Q.** Which inhibition does the source give for CSCCC(c1nnnn1Cc1ccccc1)N1CCN(C/C=C/c2ccccc2)CC1 (stereo unspecified) here?
**A.** 11.4%

**Q.** Which inhibition does the source give for Cc1oc2c(c1C(=O)N1CCOCC1)C(=O)c1ccccc1C2=O here?
**A.** 97.9% (active)

**Q.** With O=S(=O)(c1cccs1)N1CCN(Cc2ccccc2)CC1 as the compound, how does the inhibition read?
**A.** 0.76%

**Q.** For Cc1nc(Nc2ccccc2F)c2nnn(Cc3ccccc3Cl)c2n1, which inhibition is on record?
**A.** 8.32%

**Q.** For CC(=O)Nc1cc(-c2ccccc2N(C)C)cn2c(-c3ccc(F)c(Cl)c3)cnc12, which inhibition is on record?
**A.** 32%

**Q.** For Cc1ccc(-c2nnc(-n3nnc4ccccc43)c3ccccc23)cc1, which inhibition is on record?
**A.** 6.18%

**Q.** Which inhibition does the source give for CCOC(=O)C1=CCC2C(=O)N(Cc3ccccc3)C(=O)C12 (stereo unspecified) here?
**A.** -14.8%
